In PubChem BioAssay AID1159580 (chemical genetic matrix, 2015):
The whole screen tested about 5,500 compounds, of which about 2,000 (36%) were called active. Roughly 18% stayed inconclusive and do not appear here. No stated cut-off is given here; in the data, active means normalized growth mostly below about 0.91 (no sharp cut-off); inconclusive means no clear call, values can overlap the other calls; inactive means mostly above about 0.92. The list shows a part of the results.

Assay: chemical genetic growth profiling, strain panel (AID 1159580);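 further: tested at 20 µM; growth read once vehicle control cultures reached saturation at 30 °C; 1 = growth at the plate median or of vehicle wells; lower values mean less growth of the strain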
Details: S. cerevisiae deletion strains, growth OD
[1] = locus YAL013W, strain DEP1, active compounds read low
[2] = locus YAL040C, strain CLN3, active compounds read low
[3] = locus YCL061C, strain MRC1 (second series), active compounds read low
[4] = locus YER002W, strain NOP16, active compounds read low
[5] = locus YNL153C, strain GIM3, active compounds read low
[6] = locus YNL175C, strain NOP13, active compounds read low
[7] = locus YNL197C, strain WHI3, active compounds read low
[8] = locus YNL224C, strain SQS1, active compounds read low
[9] = locus YOR083W, strain WHI5 (second series), active compounds read low

Measured: normalized growth

Oc1ccccc1O
inactive: [1] 0.966 | [2] 0.983 | [3] 0.971 | [4] 1 | locus YGR229C, strain SMI1, active compounds read low 0.904 | [5] 1.03 | [6] 1.02 | [7] 1.02 | [8] 0.999 | [9] 1.03

c1cnc2c(c1)ccc1cccnc12
inactive: [2] 1.07
active: [1] 0.0762 | [3] 0.0542 | locus YDR363W, strain ESC2, active compounds read low 0.0973 | [4] 0.0834 | locus YGR078C, strain PAC10, active compounds read low 0.109 | locus YJR075W, strain HOC1, active compounds read low 0.0769 | [5] 0.103 | [6] 0.0953 | [7] 0.0905 | [8] 0.123 | locus YNL322C, strain KRE1, active compounds read low 0.0666 | [9] 0.0868
